# From PubChem BioAssay (Tox21)
# Inconclusive results are not listed. A call without a number means that no potency is given here. Activity calls are given as the source filed them. Calls come from the whole dose curve; as a rule, active = well fitted cell-killing curve with a large enough effect in the repeat runs; inconclusive = weak or mixed curves, or effect the other way; inactive = flat fitted curve, though single readings scatter.
# Experiment: Human pregnane X receptor (PXR) small molecule agonists, qHTS cell viability counter screen (AID 1346977); note: nearly all actives have a fitted effect of over 50% in size
# Conditions: PXR-Luc HepG2 viability, CellTiter-Fluor, 24 h; series mostly up to 92.4 µM
# Description: U.S. Tox21 Program National Center for Advancing Translational Sciences [NCATS] NIH Chemical Genomics Center [NCGC] U.S. Environmental Protection Agency [EPA] National Institutes of Environmental Health Sciences [NIEHS] National Toxicology Program [NTP] U.S. Food and Drug Administration [FDA] Tox21 Assay Overview: The human pregnane X receptor (hPXR) regulates the expression of several drug metabolizing enzymes and induction of these proteins is a major mechanism for developing drug resistance in cancer. One such key enzyme catalyzing the drug metabolism is cytochrome P450 3A4 (CYP3A4). Changes in CYP3A4 expression affect drug metabolism, thereby reducing the therapeutic efficacy and altering toxicological response to a drug and which finally causes adverse drug interaction. To screen Tox21 libraries for compounds that activate hPXR-mediated CYP3A4 gene expression, PXR-Luc HepG2 cells were used. Also cytotoxicity of the compounds was tested in parallel by measuring the cell viability using CellTiter-Fluor assay system in the same wells.
# Tox21 Assay Protocol Summary: PXR-Luc HepG2 cells were dispensed at 2,000 per well in 5uL of assay medium containing 5% charcoal-stripped FBS into white solid bottom 1536-well plates (Corning Life Sciences, Corning, NY) using a Multidrop Combi (Thermo Scientific, Waltham, MA) dispenser. The assay plates were incubated at 37 C and 5% CO2 for 5hr, and then 23nL of compounds dissolved in DMSO and positive control were transferred using a Pintool station (Wako, San Diego, CA). The assay plates were incubated at 37C and 5% CO2 for 24hr. For cytotoxicity read, after 23hr incubation at 37C, 1uL CellTiter-Fluor reagent (Promega Corporation, Madison, WI) was added to each well of the assay plates using Flying Reagent Dispenser (FRD, Aurora Discovery, San Diego, CA). After 1hr incubation at 37C and 5% CO2, the fluorescence signal was quantified using a ViewLux plate reader (PerkinElmer, Shelton, CT).
row,Structure (SMILES),Potency
1,C=CCCC#N,inactive
2,CCCCS(=O)(=O)Cl,inactive
3,C=CC1(C)OC(=O)N(c2cc(Cl)cc(Cl)c2)C1=O (stereo not given),inactive
4,O=S1(=O)OCCO1,inactive
5,ClCCCCl,inactive
6,CC1=C2[C@H]3OC(=O)[C@@H](C)[C@@H]3CC[C@@]2(C)C=CC1=O,inactive
7,CCC(C)C(C)(COC(N)=O)COC(N)=O (stereo not given),inactive
8,CCC(C)(C#N)N=NC(C)(C#N)CC (stereo not given),inactive
9,CC(C)NCC(O)c1ccc([N+](=O)[O-])cc1 (stereo not given),inactive
10,COc1cccc(C=O)c1,inactive
11,CCc1ccc(C2CCNCC2)cc1,inactive
12,CCOC(=O)CCl,inactive
13,N=C(N)[Se],inactive
14,CCC(CC)(CNC(=O)CCCO)c1cccc(OC)c1,inactive
15,CCOC1Oc2ccc(OS(C)(=O)=O)cc2C1(C)C (stereo not given),inactive
16,CC[C@H](N)c1ccccc1,inactive
17,CCNc1nc(Cl)nc(NC(C)(C)C)n1,inactive
18,CCN(CC)C1CCCCC1,inactive
19,CCOC(=O)C(SP(=S)(OC)OC)c1ccccc1 (stereo not given),inactive
20,CCC1(c2cccc(O)c2)CCCCN(C)C1 (stereo not given),inactive

row,Structure (SMILES),Potency
1,COc1cccc([C@@]2(O)CCCC[C@@H]2CN(C)C)c1,inactive
2,CC(C)C(C)(N)C#N (stereo not given),inactive
3,CCN(CCO)CCn1c(Cc2ccccc2)nc2c1c(=O)n(C)c(=O)n2C,inactive
4,CC(C)(C)C(=O)C(Cl)Cl,inactive
5,CC(O)CCl (stereo not given),inactive
6,CCN1CCCC1CNC(=O)C(O)(c1ccccc1)c1ccccc1 (stereo not given),inactive
7,CCCC(C)(COC(N)=O)COC(N)=O,inactive
8,O=C(O)C(F)(F)C(F)(F)C(F)(F)C(F)(F)C(F)(F)C(F)(F)F,inactive
9,N#CN=C1SCCN1Cc1ccc(Cl)nc1,inactive
10,CC(C)c1ccc(O)cc1,inactive
11,C(COCC1CO1)OCC1CO1 (stereo not given),inactive
12,CCN[C@H](C)Cc1cccc(C(F)(F)F)c1,inactive
13,CC(C)(N)Cc1ccc(Cl)cc1,inactive
14,CCNP(=S)(OC)O/C(C)=C/C(=O)OC(C)C (stereo not given),inactive
15,Nc1c(Cl)c(F)nc(OCC(=O)O)c1Cl,inactive
16,CC(C)[C@]12CC(=O)[C@H](C)[C@H]1C2,inactive
17,OCC(Cl)CCl (stereo not given),inactive
18,C#CCOC(=O)/C=C(C)/C=C/CC(C)CCCC(C)C (stereo not given),inactive
19,CC[C@@H](CO)NC(=O)[C@@H]1C=C2c3cccc4[nH]cc(c34)C[C@H]2N(C)C1,inactive
20,NC(=O)CS(=O)C(c1ccccc1)c1ccccc1 (stereo not given),inactive
